# “And” between values parts separate entries of the source, which are not always exact repeats. Identical values can stand only once. More than one record can exist for a structure, and the calls need not agree. The source made the active and inactive calls. Rule for the calls: active = hit-call score of the fitted dose curve at least 0.9, where 1 is the maximum; inactive = score below 0.9.
# Assays:
# [1] = read-out: Interleukin-8 (IL8), CXCL8 (gene 3576); test: BSK_MyoF_IL8: BioMAP Diversity Plus: MyoF Assay for Interleukin-8 (IL8) Biomarker Activity (AID 2284261); conditions: primary human lung fibroblasts
# In short: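 DMSO-normalised, upward-fitted IL-8 ELISA signal; human lung fibroblasts, 24 h chemical treatment.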
# [2] = read-out: Decorin, DCN (gene 1634); test: BSK_MyoF_Decorin: BioMAP Diversity Plus: MyoF Assay for Decorin Biomarker Activity (AID 2284265); conditions: primary human lung fibroblasts
# In short: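 In this multiplexed fibroblast system, secreted or surface decorin is detected by ELISA one day after dosing, with increases scored against the DMSO vehicle.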
# [3] = read-out: CD69, CD69 (gene 969); test: BSK_IMphg_CD69: BioMAP Diversity Plus: IMphg Assay for CD69 Biomarker Activity (AID 2284257); conditions: primary human endothelial cells with macrophages
# In short: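 Readout is ELISA for CD69 in primary human venular endothelial cell/macrophage co-culture, taken at 24 h post-dosing. SRB staining of parallel cultures gauged overt cytotoxicity; signal increase versus DMSO defined activity.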
# [4] = read-out: Eotaxin 3, CCL26 (gene 10344); test: BSK_BF4T_Eotaxin3: BioMAP Diversity Plus: BF4T Assay for Eotaxin 3 Biomarker Activity (AID 2284258); conditions: primary human bronchial epithelial cells with fibroblasts
# In short: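 ELISA measurement of Eotaxin-3 after 24 h chemical exposure in a bronchial epithelial/dermal fibroblast co-culture, with DMSO as baseline. Parallel SRB staining (0.1% SRB after 10% TCA fixation, 560 nm) flagged overt cytotoxicity.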
# [5] = read-out: Monocyte Chemoattractant Protein-1 (MCP1), CCL2 (gene 6347); test: BSK_BF4T_MCP1: BioMAP Diversity Plus: BF4T Assay for Monocyte Chemoattractant Protein-1 (MCP1) Biomarker Activity (AID 2284259); conditions: primary human bronchial epithelial cells with fibroblasts
# In short: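 MCP-1 ELISA readout taken 24 h after dosing in the BF4T system (bronchial epithelial cells plus dermal fibroblasts). Parallel SRB total-protein staining flagged cytotoxicity; DMSO served as baseline, positive fitting direction.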
# [6] = read-out: Intercellular Adhesion Molecule 1 (ICAM1), ICAM1 (gene 3383); test: BSK_BF4T_ICAM1: BioMAP Diversity Plus: BF4T Assay for Intercellular Adhesion Molecule 1 (ICAM1) Biomarker Activity (AID 2284260); conditions: primary human bronchial epithelial cells with fibroblasts
# In short: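 ICAM-1 levels measured by ELISA after 24 h chemical treatment of bronchial epithelial cell/dermal fibroblast co-cultures, read against DMSO baseline. Overt cytotoxicity checked in parallel cultures by sulforhodamine B staining.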
# [7] = read-out: CD90, THY1 (gene 7070); test: BSK_BF4T_CD90: BioMAP Diversity Plus: BF4T Assay for CD90 Biomarker Activity (AID 2284262); conditions: primary human bronchial epithelial cells with fibroblasts
# Method: BSK_BF4T is a cell-based, multiplexed-readout assay that uses bronchial epithelial cells and dermal fibroblasts, a human vascular primary cell, with measurements taken at 24 hours after chemical dosing in a microplate: 96-well plate.BSK_BF4T_CD90 is an assay component measured in the BSK_BF4T assay. It measures CD90 antibody related to regulation of gene expression using ELISA technology.Data from the assay component BSK_BF4T_CD90 was analyzed at the endpoint, BSK_BF4T_CD90, in the positive analysis fitting direction relative to DMSO as the negative control and baseline of activity. Using a type of binding reporter, gain or loss-of-signal activity can be used to understand protein changes. To generalize the intended target to other relatable targets, this assay endpoint is annotated to the 'cytokine' intended target family, where the subfamily is 'inflammatory factor'.
# The levels of cell surface (or secreted, indicated by the prefix "s") biomarker endpoints were measured by ELISA. Overt cytotoxicity to cells in confluent adherent cultures (all systems other than the BT system) was assessed by measuring total protein levels using sulforhodamine B (SRB) staining in parallel cultures at the time of biomarker measurements, indicated as SRB endpoints. For proliferation assays for adherent cell types, individual cell types are cultured at sub-confluence and relative cell numbers quantified by SRB staining at time points optimized for each system (48 h: 3C and CASM3C systems; 72 h: BT and HDF3CGF systems; 96 h: SAg system). SRB was performed by staining cells with 0.1% SRB after fixation with 10% TCA and reading wells at 560 nm.Viability and proliferation of PBMC (T cells) was quantified by Alamar Blue reduction for the SAg and BT systems. For PBMC viability (referred to as PBMC Cytotoxicity within the assay endpoint names), cells were plated (75,000/well in a 96-well plate) and then chemical samples added for 1 h before addition of activators, SEB and TSST-1 (20 ng/mL final concentration each). Cells were incubated for 90 h. Then, Alamar Blue (20 uL/well) (Invitrogen, Cat DAL1100) was added for 6 h, and the plates were read with a fluorescence microplate reader at 546/580 nm (excitation/emission). For PBMC proliferation, cells were plated and activated as above but incubated for only 16 h prior to addition of Alamar Blue. Plates were read after 6 h.
# [8] = read-out: Interleukin-8 (IL8), CXCL8 (gene 3576); test: BSK_BF4T_IL8: BioMAP Diversity Plus: BF4T Assay for Interleukin-8 (IL8) Biomarker Activity (AID 2284263); conditions: primary human bronchial epithelial cells with fibroblasts
# In short: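 Human bronchial epithelial cells with dermal fibroblasts co-culture; IL-8 measured by ELISA 24 hours after dosing, fitted vs DMSO. Cytotoxicity tracked in parallel cultures by SRB total-protein staining.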
# [9] = read-out: Interleukin-1 alpha (IL1a), IL1A (gene 3552); test: BSK_BF4T_IL1a: BioMAP Diversity Plus: BF4T Assay for Interleukin-1 alpha (IL1a) Biomarker Activity (AID 2284264); conditions: primary human bronchial epithelial cells with fibroblasts
# In short: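 ELISA read-out of IL-1α from bronchial epithelial cell/dermal fibroblast co-cultures 24 h after compound addition. Increases scored against DMSO negative control. Cytotoxicity monitored by sulforhodamine B staining of parallel cultures.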
# [10] = read-out: KRT18 (gene 3875); test: BSK_BF4T_Keratin818: BioMAP Diversity Plus: BF4T Assay for Keratin 818 Biomarker Activity (AID 2284266); conditions: primary human bronchial epithelial cells with fibroblasts
# In short: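 Keratin 8/18 levels quantified by ELISA after 24 h chemical treatment of bronchial epithelial cell/dermal fibroblast co-cultures, fitted in positive direction relative to DMSO. Parallel SRB staining tracks overt cytotoxicity.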
structure (smiles),measurement,setting,value
O=Cc1cccc(Oc2ccccc2)c1,outcome,[1],inactive
same,outcome,[2],inactive
CCSC(C)CC1CC(=O)C(C(CC)=NOC/C=C/Cl)=C(O)C1 (configuration not stated),outcome,[1],inactive
same,outcome,[2],inactive
ClC1=C(Cl)[C@]2(Cl)[C@H]3[C@H]([C@H]4C=C[C@H]3C4)[C@@]1(Cl)C2(Cl)Cl,AC50,[1],2.92 µM (active)
same,outcome,[2],inactive
O=[N+]([O-])c1ccc2c3c(cccc13)CC2,outcome,[1],inactive
same,outcome,[2],inactive
NC(=S)Nc1ccccc1,outcome,[1],inactive
same,outcome,[2],inactive
COP(=S)(OC)Oc1ccc(S(=O)(=O)N(C)C)cc1,outcome,[1],inactive
same,outcome,[2],inactive
CCOP(=S)(OCC)SCCS(=O)(=O)CC,outcome,[1],inactive
same,outcome,[2],inactive
CCCCC(CC)CO[N+](=O)[O-] (configuration not stated),outcome,[1],inactive
same,outcome,[2],inactive
CCNc1nc(NC(C)(C)C)nc(SC)n1,outcome,[1],inactive
same,outcome,[2],inactive
Oc1c(I)cc(I)cc1I,AC50,[1],3.55 µM (active)
same,outcome,[2],inactive
COP(=S)(OC)Oc1ccc(Sc2ccc(OP(=S)(OC)OC)cc2)cc1,AC50,[1],20 µM (active)
same,outcome,[2],inactive
O=C(O)C(F)(F)C(F)(F)C(F)(F)C(F)(F)C(F)(F)C(F)(F)F,outcome,[3],inactive
same,outcome,[4],inactive
same,outcome,[5],inactive
same,outcome,[6],inactive
same,outcome,[1],inactive
same,outcome,[7],inactive
same,outcome,[8],inactive
same,outcome,[9],inactive
same,outcome,[2],inactive
same,outcome,[10],inactive
CCOP(=S)(OCC)Oc1ccc(S(C)=O)cc1 (configuration not stated),outcome,[1],inactive
same,outcome,[2],inactive
CC(C)CCCCCCOC(=O)c1ccccc1C(=O)OCCCCCCC(C)C,outcome,[1],inactive
same,outcome,[2],inactive
Nc1ccc(-c2ccc(N)c(Cl)c2)cc1Cl,AC50,[1],2.04 µM (active)
same,outcome,[2],inactive
O=S(=O)(c1ccc(Cl)cc1)c1ccc(Cl)cc1,outcome,[1],inactive
same,outcome,[2],inactive
COC(=O)c1sccc1S(=O)(=O)NC(=O)Nc1nc(C)nc(OC)n1,outcome,[1],inactive
same,outcome,[2],inactive
COP(=S)(OC)Oc1c(Cl)cc(C)cc1Cl,outcome,[1],inactive
same,outcome,[2],inactive
O=C(OC1CCCCC1)c1ccccc1C(=O)OC1CCCCC1,AC50,[1],5.72 µM (active)
same,outcome,[2],inactive
Oc1ccc(-c2ccccc2)cc1,outcome,[1],inactive
same,outcome,[2],inactive
Nc1cccc2ccccc12,AC50,[1],11.4 µM (active)
same,outcome,[2],inactive
CCCCCCCCC(=O)NCc1ccc(O)c(OC)c1,outcome,[1],inactive
same,outcome,[2],inactive
CC(C)c1ccc(CO)cc1,outcome,[1],inactive
same,outcome,[2],inactive
O=C(O)CCC(F)(C(F)(F)F)C(F)(F)F,outcome,[3],inactive
same,outcome,[4],inactive
same,outcome,[5],inactive
same,outcome,[6],inactive
same,outcome,[1],inactive
same,outcome,[7],inactive
same,outcome,[8],inactive
same,outcome,[9],inactive
same,outcome,[2],inactive
same,outcome,[10],inactive
COC[C@H](C)N(C(=O)CCl)c1c(C)csc1C,outcome,[1],inactive
same,outcome,[2],inactive
O=C(O)C(F)(F)C(F)(F)C(F)(F)C(F)(F)C(F)(F)C(F)(F)C(F)(F)C(F)(F)C(F)(F)C(F)(F)F,outcome,[3],inactive
same,AC50,[4],3.14 µM (active) and 3.33 µM (active)
same,AC50,[5],5.55 µM (active) and 5.18 µM (active)
same,AC50,[6],5.15 µM (active) and 4.51 µM (active)
same,AC50,[1],6.34 µM (active) and 6.43 µM (active)
same,AC50,[7],4.83 µM (active)
same,outcome,[7],inactive
same,AC50,[8],5.82 µM (active) and 5.74 µM (active)
same,AC50,[9],5.56 µM (active) and 6.17 µM (active)
same,AC50,[2],5.02 µM (active) and 5.16 µM (active)
same,AC50,[10],5.05 µM (active) and 5.17 µM (active)
COP(=S)(OC)Oc1cc(Cl)c(Cl)cc1Cl,AC50,[1],4.59 µM (active)
same,outcome,[2],inactive
COc1cc(OC)nc(NC(=O)NS(=O)(=O)c2ncccc2C(=O)N(C)C)n1,outcome,[1],inactive
same,outcome,[2],inactive
OCc1ccco1,outcome,[1],inactive
same,outcome,[2],inactive
ClC(Cl)=C(Cl)C(Cl)=C(Cl)Cl,AC50,[1],15.1 µM (active)
same,outcome,[2],inactive
Nc1ncc([N+](=O)[O-])s1,outcome,[1],inactive
same,outcome,[2],inactive
CC(=O)C(Cl)C(=O)N(C)C (configuration not stated),outcome,[1],inactive
same,outcome,[2],inactive
BrCCBr,outcome,[1],inactive
same,outcome,[2],inactive
CC1(C)Cc2cccc(O)c2O1,outcome,[1],inactive
same,outcome,[2],inactive
C(=NC1CCCCC1)=NC1CCCCC1,AC50,[1],33.1 µM (active)
same,outcome,[2],inactive
CCOC(=O)/C=C(C)/C=C/C[C@@H](C)CCCC(C)C,outcome,[1],inactive
same,AC50,[2],20 µM (active)
